High-throughput results: PubChem BioAssay, several laboratories
SUMO Mot1 rescue: yeast Mot1-301 growth rescue at high temperature, primary screen, SUMOylation pathway inhibitor project, S. cerevisiae, ATP luminescence, 38.5C; S. cerevisiae Mot1-301 growth rescue; percent above DMSO median, 100 means doubled; growth rescue, % at 18.8 µM; 320,000 compounds, 1% hits; AID 2716, 2010;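 active means every valid replicate shows activation above 250% relative to neutral control wells; inactive means the rest, any valid replicate at or below 250%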;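 further: OY570 slx delta 5 strain wells were the positive control but not used for scaling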
Efflux pump inh: inhibitors of Candida efflux pumps in yeast, primary screen, S. cerevisiae, Nile Red, multiplex. S. cerevisiae Candida pump triplex. inhibition, % at 10 µM. 330,000 compounds, 0.44% hits;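 active means plate passing quality check with inhibition over a set limit, or well fluorescence over plate mean plus 4 SD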;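 further: Nile Red retained in pooled yeast measured as flow cytometry median fluorescence; 0% = buffer negative control and 100% = Enniatin B positive control; higher means more Nile Red kept so more efflux inhibition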
HGIII-sPLA2 inh: human group III sPLA2 inhibitors, primary screen, biochemical, QFRET, BODIPY PC-A2 liposome substrate. Group 3 secretory phospholipase A2 (Homo sapiens), Q9NZ20. QFRET BODIPY PC-A2 liposome hydrolysis, fluorescence. inhibition, % at 12.2 µM. 370,000 compounds, 0.56% hits. AID 743126, 2013;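 active means inhibition above mean plus 3 SD of compounds lying within the high and low control bounds, cut at about 19% in these data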;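 further: 0% = median of test compound wells and 100% = no enzyme DMSO wells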
Target sequence (Q9NZ20 whole entry, looked up): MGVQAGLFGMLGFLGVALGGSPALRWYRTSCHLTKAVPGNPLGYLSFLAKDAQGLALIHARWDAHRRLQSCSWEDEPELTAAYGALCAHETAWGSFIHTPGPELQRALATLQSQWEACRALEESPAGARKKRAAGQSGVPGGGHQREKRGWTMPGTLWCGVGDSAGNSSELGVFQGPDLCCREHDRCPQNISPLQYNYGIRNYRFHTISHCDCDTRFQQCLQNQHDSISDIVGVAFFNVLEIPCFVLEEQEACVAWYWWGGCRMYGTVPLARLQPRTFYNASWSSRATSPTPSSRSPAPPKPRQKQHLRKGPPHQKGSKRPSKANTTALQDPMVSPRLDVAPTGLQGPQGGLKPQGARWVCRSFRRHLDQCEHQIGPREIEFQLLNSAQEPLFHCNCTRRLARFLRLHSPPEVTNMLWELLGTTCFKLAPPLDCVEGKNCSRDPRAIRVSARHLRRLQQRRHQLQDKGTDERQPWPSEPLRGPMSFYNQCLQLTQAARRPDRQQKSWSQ
SKN-1 inh: suppressors of acrylamide-induced Pgst-4::GFP reporter in worms, primary screen, SKN-1 inhibitor project, whole organism, uHTS, GFP/RFP fluorescence ratio, strain VP596; C. elegans VP596 Pgst-4::GFP/RFP ratio, 24 h; inhibition, % at 21.8 µM; 360,000 compounds, 0.49% hits;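 active means interference check ratio from 0.5 to 1.5 plus GFP to RFP signal ratio inhibition reaching or exceeding a fixed threshold, cut at about 30% in these data, passing the limit was not always enough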
Starred values were filed as active, the others as inactive; . = no result shown. The list is not random: actives were taken first. Their share in the collection is about 2.2%.

SMILES	SUMO Mot1 rescue	Efflux pump inh	HGIII-sPLA2 inh	SKN-1 inh
Cc1cc(NC(=O)CSc2ncccn2)no1	-7	0	4	1
CC(C)N(C(=O)[C@H]1C[C@H](CC(=O)NCCN2CCOCC2)C(=O)N2CCc3c([nH]c4cc(CCC(=O)N(C)C)ccc34)[C@]12C)C(C)C	.	0	9	6
COc1ccccc1C(=O)NC(=S)/C=C1/N(C)c2ccccc2C1(C)C	-11	0	20*	75
COc1ccc(-c2nnc(NC(=O)c3ccc4c(c3)OCCO4)o2)cc1	10	0	0	-5
Cc1ccc(S(=O)(=O)Nc2ccc(Oc3cccnc3)nc2)cc1	17	0	-8	3
C#CCSc1ncc(-c2ccccc2)cn1	-2	0	8	90*
O=C(COC(=O)/C=C/c1cccc([N+](=O)[O-])c1)Nc1ccc(Cl)cn1	-3	0	5	-15
CN1Cc2cccc3c2C(Cc2ccccc2S3)C1 (centres undefined)	4	0	-15	1
O=C(c1ccc([N+](=O)[O-])cc1)N1C=CC(C(F)(F)F)=NCC1	346*	0	7	-10
CCCc1ccc(/C=C2\C(=O)c3ccccc3C(O)=C2C(=O)OCC)cc1	17	1.9*	.	.
COc1ccc(N2CCN(CC(=O)c3c[nH]c4ccccc34)CC2)cc1	-5	0	17	0
CC(C)Sc1nc(N)nc(-c2cccs2)c1C#N	14	0	-7	40*
CSCC[C@H](NC(=O)[C@H](Cc1ccccc1)n1c(=O)[nH]c2ccccc2c1=O)C(=O)N1CCC[C@@H]1C(=O)O	735*	0	-2	6
COc1cc(CN2CCCC(CO)(Cc3cccc(Cl)c3)C2)cc(OC)c1O (centres undefined)	2	0	-12	-13
CCC(CC)C(=O)Nc1nnc(SCC(=O)NC(C)(C)C)s1	924*	0	3	-9
COc1ccc(OC)c(C(=O)C2COC(=O)C2)c1 (centres undefined)	-8	0	2	37*
Cc1ccc(S(=O)(=O)N2CC(CBr)=CCC2c2ccccc2)cc1 (centres undefined)	.	.	-3	.
CC1(C)C=C2C(N(Cc3ccc4c(c3)OCO4)C(=N)N2C(=O)OCc2ccccc2)n2c(=O)n(-c3ccccc3)c(=O)n21 (centres undefined)	.	.	11	.
Nc1ccccc1C(=O)N1CCC(O)(c2ccc(Cl)cc2)CC1	325*	0	3	-4
CN(C)C(=O)c1cccc(-c2cnc3c(NC=O)cc(-c4ccc(N(C)C)cc4)cn23)c1	.	.	-10	36*
C=CCSc1ncc(-c2ccccc2)cn1	8	0	-7	73*
O=Nc1c(O)c2ccccc2c2ccccc12	664*	0	-121	18
COc1cc(CNC2CCCC2)cc(Cl)c1OCc1ccc(F)cc1	22	0	11	56*
O=C(C1Cc2ccccc2CN1S(=O)(=O)c1ccc(F)cc1)N1CCCCC1 (centres undefined)	146	0	1	-15
O=C(CCC1CCN(C(=O)Cc2c(F)cccc2F)CC1)NC1CC1	357	0	7	10
SMILES	SUMO Mot1 rescue	Efflux pump inh	HGIII-sPLA2 inh	SKN-1 inh
C=CC(=O)NC1CCCCN(CCC)C1=O (centres undefined)	.	.	-4	.
COc1cccc(NC(=O)Cc2nnc(SCC(=O)NC3CCCC3)n2C)c1	-4	0	4	9
c1ccc(CCc2nc(-c3ccccc3)no2)cc1	-5	0	1	-11
Fc1ccc(-c2nnc(-c3ccc4ccccc4c3)o2)cc1	.	.	3	43*
Cc1cccc(Cn2c(Sc3nc(C)cs3)nc3c2c(=O)[nH]c(=O)n3C)c1	4	0	-2	40*
Cc1ccc2sc(NNC(=O)c3cc(-c4cccs4)nc4ccccc34)nc2c1C	0	0	9	.
COc1cc(Cl)ccc1OCc1cc(C(=O)NCc2cc(C(C)C)no2)no1	-5	0	-19	5
CCOc1cc(CNC2CCCC2)cc(Cl)c1OCc1ccc(F)cc1	1	0	5	75*
COc1ccccc1-n1cc([C@@H]2C[C@H]3CN(c4ccccc4)C(=O)[C@]34CCCN24)cn1	-3	0	4	40*
N/C(=N\OC(=O)c1ccco1)c1cccc(Br)c1	.	0	1	57*
O=S(=O)(Cc1ccccc1Cl)N1CCN(Cc2ccc3c(c2)OCO3)CC1	277*	0	1	10
CCOc1ccc(CCNC(=O)COC(=O)c2ccc(OC)c(OC)c2OC)cc1OCC	6	0	1	0
CCNC(=O)C1(C)CCCN1C(=O)c1ccc(C#N)cc1 (centres undefined)	.	.	-2	63*
